Screening results as filed in PubChem BioAssay.
Hits are enriched below; roughly 3.8% of the tested compounds scored in any of these assays.
PfHsp90 yeast 2 = reduces growth (ATP signal) of yeast expressing P. falciparum Hsp90. S. cerevisiae expressing PfHsp90, BacTiter-Glo ATP, 48 h; yeast lacking PDR1 and PDR3 efflux regulators. inhibition, % at 9.4 µM. hit rate 0.32% among 310,000. AID 504621;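 active = every replicate shows inhibition above about 80%, whatever the replicate mean, limit read from the data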
TIM10 inh = TIM10 yeast growth inhibition; S. cerevisiae TIM10 strain growth, BacTiter-Glo luminescence, 24 h; hit rate 1.4% among 330,000; inhibition, % at 10 µM;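 active = inhibition of 40% or more at the single tested concentration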;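 note: wild-type TIM10 isogenic control strain grown at permissive 25 °C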
tim10-1 inh = growth inhibitors of tim10-1 mutant yeast. S. cerevisiae tim10-1 ts strain growth, BacTiter-Glo, 24 h. inhibition, % at 20 µM. hit rate 2.2% among 330,000. AID 463190;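 active = inhibition of at least 40%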;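 note: mutant grown at 25 °C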
tim23-1 inh = tim23-1 yeast growth inhibition | S. cerevisiae tim23-1 growth, BacTiter-Glo luminescence, 24 h | AID 463212 | hit rate 1.3% among 330,000 | inhibition, % at 20 µM;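 active = growth inhibition of the mutant yeast at or above 50%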;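 note: temperature-sensitive mutant grown at 25 °C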
B2AR ag = human beta-2 adrenergic receptor agonism by FAP. response, % (test concentration not listed). hit rate 0.43% among 340,000. Am2.2-beta2AR cells, FAP receptor internalization, flow cytometry. P07550;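 active = response above a set limit, near 3 SD of response in nonfluorescent compounds, cut at about 42% in these data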
Target sequence (P07550 whole entry, looked up): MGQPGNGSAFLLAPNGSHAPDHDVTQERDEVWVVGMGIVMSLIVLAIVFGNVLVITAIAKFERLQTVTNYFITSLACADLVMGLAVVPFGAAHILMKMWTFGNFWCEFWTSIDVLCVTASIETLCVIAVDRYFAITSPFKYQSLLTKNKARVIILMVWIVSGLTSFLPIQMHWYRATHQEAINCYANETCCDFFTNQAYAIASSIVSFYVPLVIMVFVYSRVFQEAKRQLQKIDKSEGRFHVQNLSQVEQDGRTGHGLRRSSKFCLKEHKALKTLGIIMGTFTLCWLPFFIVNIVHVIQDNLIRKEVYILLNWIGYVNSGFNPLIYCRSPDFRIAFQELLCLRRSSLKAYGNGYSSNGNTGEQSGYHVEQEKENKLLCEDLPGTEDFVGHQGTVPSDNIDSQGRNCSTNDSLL
tim10-1 conf = confirmation of tim10-1 mutant yeast growth inhibitors | shares compounds with tim10-1 inh | inhibition, % at 20 µM | hit rate 56% among 7,400 | S. cerevisiae tim10-1 ts strain growth, BacTiter-Glo, 24 h | AID 463213;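 active = inhibition of yeast growth at or above a set limit in either of two repeat tests at 20 µM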;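 note: tim10-1 mutant grown at permissive 25 °C to find synthetic lethal compounds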
TIM10 conf = TIM10 yeast growth inhibition, confirmed | S. cerevisiae tim10 strain growth, BacTiter-Glo luminescence, 24 h | AID 463215 | hit rate 63% among 4,600 | shares compounds with TIM10 inh | inhibition, % at 10 µM;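 active = inhibition of yeast growth at or above a set limit in either of two replicates at 10 µM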; note: this counterscreen used the strain with wild-type TIM10
tim23-1 conf = tim23-1 yeast growth inhibition, confirmed; shares compounds with tim23-1 inh; S. cerevisiae tim23-1 growth, BacTiter-Glo luminescence, 24 h; AID 463218; inhibition, % at 20 µM; hit rate 83% among 4,400;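 active = inhibition above about 39% in either of two replicate wells at 20 µM, limit read from the data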;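 note: temperature-sensitive tim23-1 mutant grown at 25 °C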
A number is an active result; i = inactive; nt = no result shown.

SMILES	PfHsp90 yeast 2	TIM10 inh	tim10-1 inh	tim23-1 inh	B2AR ag	tim10-1 conf	TIM10 conf	tim23-1 conf
CC1CCCCC12NC(=O)N(CC(=O)N1CCN(S(=O)(=O)Cc3ccccc3)CC1)C2=O (stereo unspecified)	nt	i	i	i	i	nt	nt	nt
Cc1ccc(C=C2C(Cl)=C(Cl)C(Cl)=C2Cl)cc1	nt	64	64	74	nt	78	78	53
CC(Cc1ccc(Cl)cc1)N1CCC(n2nccc2NC(=O)C2CCCC2)CC1 (stereo unspecified)	i	i	i	i	i	nt	nt	nt
NNc1nc(-c2ccccc2)nc(-c2ccccc2)c1Br	i	41.5	46.3	56.7	i	33.3	i	45.6
CC(C)(C)c1cc(NCCCn2ccnc2)n2ncc(-c3ccccc3)c2n1	i	i	51	60	i	30	nt	59
O=C(Nc1cccc(Br)c1)c1ccc(CN2CCc3ccccc3C2)cc1	i	44	44	63	i	31	38	74
COc1ccc(C(=O)Nc2cc(-c3nn4c(C)nnc4s3)ccc2C)cc1	i	i	i	i	i	nt	nt	nt
Cc1ccc(Cn2ccnc2C(=O)Nc2ccccc2)cc1	i	i	i	i	i	nt	nt	nt
NC(=O)c1ccc[n+]([C@H]2O[C@@H](COP(=O)([O-])OP(=O)(O)OC[C@H]3O[C@@H](n4cnc5c(N)ncnc54)[C@H](O)[C@@H]3O)[C@H](O)[C@@H]2O)c1	88	59	78	71	i	75	45	78
CC12CCC(C/C1=N\OC(=O)c1ccc(F)cc1)C2(C)C (stereo unspecified)	i	70.6	65.7	71.1	i	64.2	67.5	78.2
CCOc1cc(/C=C(\C#N)C(N)=O)ccc1OS(=O)(=O)c1ccccc1	i	i	48	57	i	38	nt	58
O=C1c2ccccc2C(=O)c2c(Nc3ccc(CCO)cc3)ccc(O)c21	i	i	59	57	i	37	nt	51
Cc1cccc(C)c1NS(=O)(=O)c1ccc(-c2cnc(C3CC3)o2)cc1	i	i	53.5	71.5	i	31.9	nt	62.7
Cc1ccc(-c2nnc(C)c(N3CCCC3)n2)cc1	i	i	42.2	54.4	i	i	nt	68.7
Cc1cc(C(=O)N/N=C/c2ccc([N+](=O)[O-])cc2)c2ccccc2n1	i	i	i	i	i	nt	nt	nt
CCCn1c(SCC(=O)N(CC)c2c(N)n(Cc3ccccc3)c(=O)[nH]c2=O)nnc1-c1ccncc1	i	nt	nt	nt	i	nt	nt	nt
O=C(ONC1=NCCCCC1)c1cccc([N+](=O)[O-])c1	i	82.3	60.6	78.0	i	37.7	89.7	68.8
COc1ccc(NC(=O)/C(C#N)=C/c2c(C)nn(-c3ccc(F)cc3)c2Cl)cc1Cl	i	i	i	i	i	nt	nt	nt
O=C(C1=C(O)/C(=C/c2ccc(O)cc2)CCC1)C(F)(F)F	i	i	49.7	51.8	i	i	nt	58.8
CN1CCN(S(=O)(=O)c2ccc(SCCOc3ccccc3)nc2)CC1	nt	49.4	47.5	56.8	i	51.8	48.6	46.2
Cc1ccc(S(=O)(=O)N(C)C)cc1NC(=O)COC(=O)c1ccc2ccccc2n1	i	i	i	i	i	nt	nt	nt
Brc1ccc2c(c1)C(c1ccc(N3CCOCC3)cc1)=NNC(c1cccs1)=N2	nt	i	i	i	i	nt	nt	nt
NNc1nc(-c2ccccc2)c2cc(Br)ccc2n1	i	56	44	62	i	48	i	i
CCC(=O)N1CCc2cc(S(=O)(=O)N3CCN(c4ccccc4)CC3)ccc21	i	i	i	i	i	nt	nt	nt
CCCCCCCCCCCC(=O)N1CC(=O)NC(=O)C1	i	i	i	i	i	nt	nt	nt
COc1ccc(/C(N)=N/OC(=O)CN(C)S(=O)(=O)c2ccccc2)cc1	i	i	i	i	i	nt	nt	nt
Cc1ccc(NC(=O)c2cccc3cccnc23)cc1	i	i	42	65	i	41	nt	80
COc1ccc2c(c1)CC/C2=N\OC(=O)c1ccccc1OC	i	71	53	81	i	38	80	79
O=C1c2ccccc2C(=O)c2c(O)c(O)cc(O)c21	i	i	46.7	76.6	i	i	nt	70.5
COc1cc(OC)cc(-c2nnc(NC(=O)CCS(=O)(=O)c3ccc(C)cc3)o2)c1	nt	i	i	i	i	nt	nt	nt
